Records with an inconclusive call do not appear. Active and inactive are the calls of the source. Unless noted, the call rests on the fitted dose curve; in most records, active means well fitted curve in the direction sought with a large enough effect; inconclusive means small, poorly fitted or top-dose-only effect, or another doubt; inactive means no such curve, though single readings can be large; an effect the other way counts as inactive or inconclusive.
How the values were obtained:
[1] = target: Cytochrome P450 1A2 (Homo sapiens) (UniProt P05177); assay: p450-cyp1a2 (AID 410; calls by dose curve; further: potency means the concentration at half of the fitted maximal effect)
Chain of Cytochrome P450 1A2 (Homo sapiens) (P05177 whole entry, looked up): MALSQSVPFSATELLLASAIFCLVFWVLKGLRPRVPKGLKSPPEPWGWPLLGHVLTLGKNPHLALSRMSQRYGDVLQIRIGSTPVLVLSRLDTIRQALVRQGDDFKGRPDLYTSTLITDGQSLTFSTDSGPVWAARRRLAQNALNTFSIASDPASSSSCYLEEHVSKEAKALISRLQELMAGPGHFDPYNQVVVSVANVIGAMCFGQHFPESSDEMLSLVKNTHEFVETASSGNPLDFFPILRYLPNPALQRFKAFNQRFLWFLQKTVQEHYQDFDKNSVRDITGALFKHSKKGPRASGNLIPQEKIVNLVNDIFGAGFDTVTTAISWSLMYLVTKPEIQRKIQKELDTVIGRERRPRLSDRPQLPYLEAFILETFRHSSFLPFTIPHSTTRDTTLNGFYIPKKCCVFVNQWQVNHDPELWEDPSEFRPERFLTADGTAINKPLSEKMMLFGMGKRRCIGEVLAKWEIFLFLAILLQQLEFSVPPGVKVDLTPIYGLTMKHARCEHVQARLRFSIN
Summary of the method: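 Human CYP1A2 (20nM) demethylated Luciferin-ME at its Km (100uM) in 100mM KPO4. After 10 min compound preincubation, NADPH regeneration ran the reaction 60 min at room temperature. Luciferin was read by luminescence, normalized to 57 uM furafylline.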

[2] = target: Glucocorticoid receptor (Homo sapiens) (UniProt P04150); assay: GR-GFP Redistribution (AID 450;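 active means compounds whose dose series gives a full or clear partial fitted curve of increased nuclear translocation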; further: potency means the concentration at half of the fitted maximal effect); conditions: U2OS GR-GFP nuclear translocation, laser cytometry, 2 h
Chain of Glucocorticoid receptor (Homo sapiens) (P04150 whole entry, looked up, the tested form may be a part): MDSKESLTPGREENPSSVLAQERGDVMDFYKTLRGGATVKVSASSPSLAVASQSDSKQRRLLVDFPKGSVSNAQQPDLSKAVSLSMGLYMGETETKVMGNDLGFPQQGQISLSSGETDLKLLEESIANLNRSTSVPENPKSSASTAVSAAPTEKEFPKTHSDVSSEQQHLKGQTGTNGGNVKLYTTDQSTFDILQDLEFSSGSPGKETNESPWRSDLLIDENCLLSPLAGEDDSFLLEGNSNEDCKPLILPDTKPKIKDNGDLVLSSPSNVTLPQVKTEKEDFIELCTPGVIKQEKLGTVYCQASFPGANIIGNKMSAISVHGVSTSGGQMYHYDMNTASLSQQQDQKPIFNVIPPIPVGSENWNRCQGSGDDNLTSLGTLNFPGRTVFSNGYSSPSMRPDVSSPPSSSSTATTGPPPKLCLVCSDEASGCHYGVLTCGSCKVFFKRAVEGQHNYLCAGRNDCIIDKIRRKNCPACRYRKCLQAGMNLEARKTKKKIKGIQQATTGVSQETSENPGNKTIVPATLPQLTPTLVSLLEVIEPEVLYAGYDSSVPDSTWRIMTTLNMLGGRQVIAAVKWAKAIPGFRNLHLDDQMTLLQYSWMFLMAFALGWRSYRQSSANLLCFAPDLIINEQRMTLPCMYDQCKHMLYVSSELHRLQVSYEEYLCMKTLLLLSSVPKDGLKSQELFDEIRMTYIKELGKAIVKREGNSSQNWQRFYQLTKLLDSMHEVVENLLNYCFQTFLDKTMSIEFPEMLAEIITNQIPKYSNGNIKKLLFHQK

[3] = target: Glucocorticoid receptor (Homo sapiens) (UniProt P04150); assay: GR-EFC Redistribution (AID 451; calls by dose curve; further: potency means the concentration at half of the fitted maximal effect); conditions: CHO-K1 GR-EFC translocation, beta-gal luminescence, 2 h
Summary of the method: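 CHO-K1 cells stably expressing nuclear-localized β-gal enzyme acceptor and GR fused C-terminally to the enzyme donor fragment; ligand-driven nuclear translocation restores β-gal by complementation. Compounds titrated up to 46 uM final, 2 h at 37 °C; luminescence read.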

[4] = target: 3',5'-cyclic-AMP phosphodiesterase 4B (Homo sapiens) (UniProt Q07343); assay: qHTS Assay for Inhibitors of PDE-IV (AID 607; active means well fitted activation curve with a large enough effect in the main read-out, with a control signal flat, not every such curve was filed as active)
Chain of 3',5'-cyclic-AMP phosphodiesterase 4B (Homo sapiens) (Q07343 whole entry, looked up): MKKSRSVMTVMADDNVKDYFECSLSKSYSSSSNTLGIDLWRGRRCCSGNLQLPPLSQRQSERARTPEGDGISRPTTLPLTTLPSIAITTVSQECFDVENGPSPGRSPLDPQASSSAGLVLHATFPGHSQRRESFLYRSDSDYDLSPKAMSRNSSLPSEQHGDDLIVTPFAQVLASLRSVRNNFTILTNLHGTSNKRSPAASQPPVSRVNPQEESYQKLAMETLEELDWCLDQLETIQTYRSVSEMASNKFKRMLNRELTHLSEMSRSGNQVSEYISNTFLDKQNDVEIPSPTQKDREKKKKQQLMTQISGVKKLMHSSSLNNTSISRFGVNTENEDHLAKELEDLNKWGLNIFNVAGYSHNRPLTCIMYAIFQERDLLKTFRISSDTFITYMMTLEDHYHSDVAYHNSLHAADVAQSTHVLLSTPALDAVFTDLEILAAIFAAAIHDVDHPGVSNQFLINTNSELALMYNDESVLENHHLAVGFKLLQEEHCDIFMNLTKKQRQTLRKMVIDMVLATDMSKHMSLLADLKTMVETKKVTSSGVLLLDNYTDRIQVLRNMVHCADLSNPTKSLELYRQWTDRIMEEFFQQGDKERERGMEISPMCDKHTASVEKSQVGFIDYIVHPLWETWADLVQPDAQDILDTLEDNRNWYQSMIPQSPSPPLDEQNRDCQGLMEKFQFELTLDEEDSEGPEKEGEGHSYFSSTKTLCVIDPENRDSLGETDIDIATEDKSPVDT
Summary of the method: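 The readout is membrane depolarisation from a cAMP-sensing CNG channel, detected with a potential dye at ex 535/em 590. Cells were HEK293-derived (endogenous PDE-IV) at 1000 cells/well, titrated up to 22.9 uM final.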

[5] = target: Cytochrome P450 3A4 (Homo sapiens) (UniProt P08684); assay: qHTS Assay for Activators of Cytochrome P450 3A4 (AID 885); further: nearly all actives have a fitted effect of over 65% in size
Chain of Cytochrome P450 3A4 (Homo sapiens) (P08684 whole entry, looked up): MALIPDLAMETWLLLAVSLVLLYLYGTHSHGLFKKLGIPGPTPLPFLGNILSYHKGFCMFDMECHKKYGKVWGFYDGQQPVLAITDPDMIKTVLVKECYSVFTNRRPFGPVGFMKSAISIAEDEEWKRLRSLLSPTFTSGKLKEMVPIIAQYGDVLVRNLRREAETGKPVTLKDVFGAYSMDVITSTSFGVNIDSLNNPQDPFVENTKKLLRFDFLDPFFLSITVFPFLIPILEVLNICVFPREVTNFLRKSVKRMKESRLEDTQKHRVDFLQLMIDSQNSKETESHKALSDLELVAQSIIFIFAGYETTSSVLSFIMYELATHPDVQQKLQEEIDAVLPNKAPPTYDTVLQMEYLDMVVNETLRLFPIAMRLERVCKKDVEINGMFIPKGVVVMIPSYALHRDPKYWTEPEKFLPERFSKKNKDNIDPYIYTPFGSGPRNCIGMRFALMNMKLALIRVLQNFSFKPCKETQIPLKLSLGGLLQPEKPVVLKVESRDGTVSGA
Summary of the method: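 Steps: enzyme/substrate mix dispensed; compound added, 10 min RT; NADPH regeneration solution added, 60 min RT; luciferin detection buffer stops reaction; 20 min later luminescence measured.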

[6] = target: DNA dC->dU-editing enzyme APOBEC-3G (Homo sapiens) (UniProt Q9HC16); assay: qHTS for inhibitors of Vif-A3G interactions: Validation (AID 588379); further: potency means the concentration at half of the fitted maximal effect
Chain of DNA dC->dU-editing enzyme APOBEC-3G (Homo sapiens) (Q9HC16 whole entry, looked up): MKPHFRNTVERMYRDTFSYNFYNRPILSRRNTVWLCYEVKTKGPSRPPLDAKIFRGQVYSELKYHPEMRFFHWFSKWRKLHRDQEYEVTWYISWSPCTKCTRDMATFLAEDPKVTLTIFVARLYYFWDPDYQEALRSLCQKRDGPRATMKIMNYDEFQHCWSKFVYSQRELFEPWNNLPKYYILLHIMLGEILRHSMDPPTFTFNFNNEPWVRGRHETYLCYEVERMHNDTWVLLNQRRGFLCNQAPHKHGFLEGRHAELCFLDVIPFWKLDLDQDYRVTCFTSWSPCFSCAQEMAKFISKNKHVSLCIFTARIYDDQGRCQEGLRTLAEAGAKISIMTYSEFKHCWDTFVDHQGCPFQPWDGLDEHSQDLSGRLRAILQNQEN
Summary of the method: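 HeLa cells stably expressing Vif and A3G-eYFP, 700 cells/well, incubated overnight at 37 deg C, then exposed to compound overnight at 37 deg C. Inhibition of Vif-mediated degradation read as increased yellow fluorescence (Ex 488/Em 500-530) by laser-scanning cytometry.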

[7] = system: Zika virus NS2B-NS3 protease; assay: Primary screen GU AMC qHTS for Zika virus inhibitors (AID 1347154); further: nearly all actives have a fitted effect of over 70% in size
Summary of the method: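 Unlinked Zika NS2B hydrophilic domain/NS3 protease domain noncovalent complex (25 nM final) in 10 mM Tris-HCl pH 8.0, 0.01% Tween 20, with AMC peptide substrate. Fluorescence (ex 340, em 450 nm) change over 15 min, room temperature; percent inhibition fitted to 4-parameter Hill equation.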

[8] = Primary qHTS for small molecule stabilizers of the endoplasmic reticulum resident proteome: Secreted ER Calcium Modulated Protein (SERCaMP) assay (AID 1508630)
Summary of the method: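 GLuc-SERCaMP-expressing SH-SY5Y cells, pretreated 16 h with compound, are challenged with thapsigargin to empty ER calcium stores; after 4 h, coelenterazine is added directly to the medium and luminescence is imaged.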

[9] = target: Mitogen-activated protein kinase 10 (Mus musculus) (UniProt Q61831); assay: JNK3 AlphaScreen Assay (AID 530; active means well fitted curve in either direction with a large enough effect, not every such curve was filed as active;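 further: kinase came from lysate of stimulated human HepG2 cells; signal reports phosphorylation of biotinylated GST-cJun 1-79 at Ser73 with 10 µM ATP; series mostly up to about 57 µM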)
Summary of the method: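 JNK3 came from HepG2 lysates pre-activated with IL-1beta and TNF-alpha and phosphorylated biotinylated GST-cJun (1-79) at 10 uM ATP, pH 7.6, room temperature. Compounds were titrated. AlphaScreen signal used anti-phospho-cJun (Ser73) antibody.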

[10] = target: Cytochrome P450 2C9 (Homo sapiens) (UniProt P11712); assay: qHTS Assay for Inhibitors and Substrates of Cytochrome P450 2C9 (AID 883); further: potency means the concentration at half of the fitted maximal effect; nearly all actives have a fitted effect of over 60% in size
Chain of Cytochrome P450 2C9 (Homo sapiens) (P11712 whole entry, looked up): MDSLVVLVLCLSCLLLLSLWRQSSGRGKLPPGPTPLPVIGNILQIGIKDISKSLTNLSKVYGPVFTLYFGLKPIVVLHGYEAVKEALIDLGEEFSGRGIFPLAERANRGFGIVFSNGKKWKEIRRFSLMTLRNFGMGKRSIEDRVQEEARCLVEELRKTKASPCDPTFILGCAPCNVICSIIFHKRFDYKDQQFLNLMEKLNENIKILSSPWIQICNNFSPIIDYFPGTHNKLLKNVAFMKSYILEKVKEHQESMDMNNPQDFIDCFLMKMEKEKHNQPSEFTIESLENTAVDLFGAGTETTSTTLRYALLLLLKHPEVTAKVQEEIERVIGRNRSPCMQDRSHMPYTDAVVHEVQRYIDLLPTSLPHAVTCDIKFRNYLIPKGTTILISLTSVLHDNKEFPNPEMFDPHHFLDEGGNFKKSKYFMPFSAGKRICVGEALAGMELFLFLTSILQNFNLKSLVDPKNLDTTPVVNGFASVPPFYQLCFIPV
Summary of the method: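 A luminogenic readout tracked human CYP2C9 (10nM) converting deoxyluciferin (100uM, at KM) in 25mM KPO4 during 60 min at 37C with regenerated NADPH. Values normalized to 57uM sulphaphenazole as complete inhibition.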

[11] = target: Ubiquitin carboxyl-terminal hydrolase 1 (Homo sapiens) (UniProt O94782); assay: Inhibitors of USP1/UAF1: Pilot qHTS (AID 504865);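 further: rhodamine fluorescence freed from ubiquitin-rhodamine substrate followed over time; top concentration of the series differs between compounds; nearly all actives have a fitted effect of over 35% in size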
Chain of Ubiquitin carboxyl-terminal hydrolase 1 (Homo sapiens) (O94782 whole entry, looked up): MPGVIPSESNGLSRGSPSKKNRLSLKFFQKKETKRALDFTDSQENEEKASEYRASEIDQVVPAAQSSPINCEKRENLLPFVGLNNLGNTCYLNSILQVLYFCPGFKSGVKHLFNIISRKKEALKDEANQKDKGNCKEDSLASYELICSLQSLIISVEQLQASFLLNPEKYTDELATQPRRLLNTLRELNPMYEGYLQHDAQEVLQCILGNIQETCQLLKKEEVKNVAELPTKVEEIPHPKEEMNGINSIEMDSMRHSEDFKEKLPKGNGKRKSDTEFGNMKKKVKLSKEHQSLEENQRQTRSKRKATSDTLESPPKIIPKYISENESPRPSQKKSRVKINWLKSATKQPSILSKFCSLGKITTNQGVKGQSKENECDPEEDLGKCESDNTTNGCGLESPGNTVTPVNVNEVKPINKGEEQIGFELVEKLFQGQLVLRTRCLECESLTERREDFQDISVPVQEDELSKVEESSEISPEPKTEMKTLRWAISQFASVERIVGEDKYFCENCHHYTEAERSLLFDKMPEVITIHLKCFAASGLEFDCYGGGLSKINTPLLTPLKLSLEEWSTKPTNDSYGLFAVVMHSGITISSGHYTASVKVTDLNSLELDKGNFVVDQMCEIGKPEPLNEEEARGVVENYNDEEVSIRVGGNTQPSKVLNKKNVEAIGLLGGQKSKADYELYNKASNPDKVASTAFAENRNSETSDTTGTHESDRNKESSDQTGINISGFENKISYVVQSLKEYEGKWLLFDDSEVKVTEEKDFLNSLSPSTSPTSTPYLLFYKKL
Summary of the method: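 Deubiquitinase activity followed as kinetic rhodamine fluorescence release from 150 nM Ub-Rho. 1 nM USP1/UAF1 with compound, after 15 min room-temperature preincubation, in HEPES pH 7.8 buffer containing TCEP, EDTA, BSA and Tween-20.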

Measured: Potency

COc1cc(OC)c(C(=O)CCCCN2CCC3(CC2)NC(=O)NC3=O)cc1NS(=O)(=O)c1ccc(C(F)(F)F)cc1
inactive: [1] | [2] > 46 µM | [3] > 46 µM | [4] | [5] | [6] | [7] | [8]

CS(=O)(=O)c1ccc(-c2cc(Br)sc2-c2ccc(F)cc2)cc1
inactive: [2] > 46 µM | [3] > 46 µM | [9] | [5] | [6] | [7] | [8]
active: [1] 0.398 µM | [10] 0.794 µM

COc1ccc2[nH]c(C(=O)c3ccccc3)cc2c1
inactive: [2] > 46 µM | [3] > 46 µM | [6] | [7] | [8]
active: [1] 0.1 µM

O=C1c2ccccc2CC[C@H]1CNCCc1ccc(O)cc1
active: [1] 20 µM
inactive: [2] > 46 µM | [3] > 46 µM | [5] | [6] | [7] | [8]

COC(=O)/C=C\c1cc(O)ccc1O
inactive: [2] > 46 µM | [3] > 46 µM | [9] | [4] | [7] | [8]
active: [1] 3.98 µM | [10] 7.94 µM | [6] 18.8 µM

c1cc2c(cc1C1CCCCC1)c1c3n2CCN[C@H]3CCC1
inactive: [2] > 46 µM | [3] > 46 µM | [9] | [5] | [6] | [7] | [8]
active: [1] 15.8 µM

O=C1C(=O)N(Cc2ccc(Cl)c(Cl)c2)c2ccccc21
active: [1] 12.6 µM
inactive: [3] > 46 µM | [5] | [6] | [7] | [8]

CCCCCCCC(=O)O[C@H](CC(=O)O)C[N+](C)(C)C
inactive: [2] > 46 µM | [3] > 46 µM | [9] | [11] | [6] | [7] | [8]

Cc1nc2ccc(NC(=O)Nc3ccnc4cccnc34)cc2o1
active: [1] 1 µM
inactive: [3] > 46 µM | [4] | [5] | [6] | [7] | [8]

COc1ccc(OC)c2c(=S)c3ccccc3[nH]c12
inactive: [2] > 46 µM | [3] > 46 µM | [4] | [5] | [6] | [7] | [8]
active: [1] 0.0631 µM

Cc1o[nH]c(=O)c1CC[C@H](N)C(=O)O
inactive: [2] > 46 µM | [3] > 46 µM | [9] | [11] | [6] | [7] | [8]

CSc1cc2c(cc1C(F)(F)F)N(C(=O)Nc1cccnc1)CC2
active: [1] 0.000794 µM | [10] 0.0063 µM
inactive: [2] > 46 µM | [3] > 46 µM | [9] | [5] | [6] | [7] | [8]

CNCCCCCCCCSc1nc(C(C)C)ccc1C(=O)c1cccs1
active: [1] 31.6 µM
inactive: [2] > 46 µM | [3] > 46 µM | [9] | [5] | [7] | [8]

O=C(c1ccccc1)[C@@H]1O[C@H]1c1ccc(-c2ccccc2)cc1
inactive: [3] > 46 µM | [9] | [6] | [7] | [8]
active: [1] 6.31 µM
